Paper PMC5700166

Target: T1, GST-Nv-NF-kB (Ser allele) (Nematostella vectensis, UniProt A7UNT2 2-411)
T1 sequence: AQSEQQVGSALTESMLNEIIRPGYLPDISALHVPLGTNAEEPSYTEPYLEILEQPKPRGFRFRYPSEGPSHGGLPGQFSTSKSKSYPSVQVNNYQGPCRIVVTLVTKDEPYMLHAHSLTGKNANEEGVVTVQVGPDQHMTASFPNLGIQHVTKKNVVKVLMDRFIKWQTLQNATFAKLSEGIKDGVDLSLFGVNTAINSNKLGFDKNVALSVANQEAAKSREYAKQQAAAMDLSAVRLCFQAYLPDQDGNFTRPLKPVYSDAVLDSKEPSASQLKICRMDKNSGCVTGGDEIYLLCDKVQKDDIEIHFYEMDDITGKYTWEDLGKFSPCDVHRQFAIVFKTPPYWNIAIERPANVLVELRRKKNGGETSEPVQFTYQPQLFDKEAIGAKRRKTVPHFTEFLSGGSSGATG
Test: protein-binding microarray (PBM); PBM: ~300 nM protein, 6 mM HEPES pH 7.8, 80 mM KCl, 0.5 mM EDTA, 0.5 mM EGTA, 6% glycerol, 35 ng/ul poly-dIdC, 1% milk, 1 h, room temperature; Ap Aiptasia and Nv Nematostella (sea anemones) / Co Capsaspora / Aq Amphimedon (sponge) / Dm Drosophila / Hu human; RHD is the Rel homology domain; high values mean tight binding
Conditions: dsDNA, one strand shown

**Q.** With “CCGATTAACATCAGGGACGCCCCTGATGTTAATCGGGTCTTGATTCGCTTGACGCTGCTG” as the sequence, how does the binding signal read?
**A.** 3.51 z-score

**Q.** How did the binding signal turn out when “CCGATTAACATCACGGGAATGCCTGATGTTAATCGGGTCTTGATTCGCTTGACGCTGCTG” was run?
**A.** 1.33 z-score

**Q.** Which binding signal does the source give for “CCGATTAACATCAAGCCCCCCCCTGATGTTAATCGGGTCTTGATTCGCTTGACGCTGCTG” here?
**A.** 4.25 z-score

**Q.** For “CCGATTAACATCAGGATATCCCCTGATGTTAATCGGGTCTTGATTCGCTTGACGCTGCTG”, which binding signal is on record?
**A.** 6.27 z-score

**Q.** “CCGATTAACATCAATATCCCCCCTGATGTTAATCGGGTCTTGATTCGCTTGACGCTGCTG” was tested. Which binding signal did it give?
**A.** 6.44 z-score

**Q.** “CCGATTAACATCAGAAATTACCCTGATGTTAATCGGGTCTTGATTCGCTTGACGCTGCTG” was tested. Which binding signal did it give?
**A.** 5.41 z-score

**Q.** How did the binding signal turn out when “CCGATTAACATCAGGGCTCCCCCTGATGTTAATCGGGTCTTGATTCGCTTGACGCTGCTG” was run?
**A.** 5.09 z-score

**Q.** How did the binding signal turn out when “CCGATTAACATCATTTCCGGAAATGATGTTAATCGGGTCTTGATTCGCTTGACGCTGCTG” was run?
**A.** 1.02 z-score

**Q.** How did the binding signal turn out when “CCGATTAACATCAGGAACCCCCCTGATGTTAATCGGGTCTTGATTCGCTTGACGCTGCTG” was run?
**A.** 5.44 z-score

**Q.** With “CCGATTAACATCATTTTACCTTGTGATGTTAATCGGGTCTTGATTCGCTTGACGCTGCTG” as the sequence, how does the binding signal read?
**A.** 3.39 z-score

**Q.** “CCGATTAACATCAAAAGCCCCCCTGATGTTAATCGGGTCTTGATTCGCTTGACGCTGCTG” was tested. Which binding signal did it give?
**A.** 4.86 z-score

**Q.** Which binding signal does the source give for “CCGATTAACATCACTCCCCCCCCTGATGTTAATCGGGTCTTGATTCGCTTGACGCTGCTG” here?
**A.** 4.8 z-score

**Q.** How did the binding signal turn out when “CCGATTAACATCAAAACACCCCTTGATGTTAATCGGGTCTTGATTCGCTTGACGCTGCTG” was run?
**A.** 2.64 z-score

**Q.** “CCGATTAACATCAGGATGTCCCCTGATGTTAATCGGGTCTTGATTCGCTTGACGCTGCTG” was tested. Which binding signal did it give?
**A.** 4.5 z-score

**Q.** For “CCGATTAACATCAGGGGGGTTACTGATGTTAATCGGGTCTTGATTCGCTTGACGCTGCTG”, which binding signal is on record?
**A.** 4.18 z-score

**Q.** How did the binding signal turn out when “CCGATTAACATCAGGAGATCCCCTGATGTTAATCGGGTCTTGATTCGCTTGACGCTGCTG” was run?
**A.** 6.55 z-score

**Q.** Which binding signal does the source give for “CCGATTAACATCAAGGGGGGGATTGATGTTAATCGGGTCTTGATTCGCTTGACGCTGCTG” here?
**A.** 6.32 z-score

**Q.** Which binding signal does the source give for “CCGATTAACATCAGAAATACCCATGATGTTAATCGGGTCTTGATTCGCTTGACGCTGCTG” here?
**A.** 4.71 z-score

**Q.** With “CCGATTAACATCAAAAACCACCCTGATGTTAATCGGGTCTTGATTCGCTTGACGCTGCTG” as the sequence, how does the binding signal read?
**A.** 4.22 z-score

**Q.** With “CCGATTAACATCACGGAATTCCCTGATGTTAATCGGGTCTTGATTCGCTTGACGCTGCTG” as the sequence, how does the binding signal read?
**A.** 6.06 z-score

**Q.** Which binding signal does the source give for “CCGATTAACATCAGTTGTCCCGCTGATGTTAATCGGGTCTTGATTCGCTTGACGCTGCTG” here?
**A.** 1.42 z-score

**Q.** For “CCGATTAACATCACATATCCCCCTGATGTTAATCGGGTCTTGATTCGCTTGACGCTGCTG”, which binding signal is on record?
**A.** 6.2 z-score

**Q.** With “CCGATTAACATCAGGAAAGCCCCTGATGTTAATCGGGTCTTGATTCGCTTGACGCTGCTG” as the sequence, how does the binding signal read?
**A.** 6.08 z-score

**Q.** For “CCGATTAACATCACTAAACCCCCTGATGTTAATCGGGTCTTGATTCGCTTGACGCTGCTG”, which binding signal is on record?
**A.** 6.49 z-score

**Q.** Which binding signal does the source give for “CCGATTAACATCACGCATCCCCCTGATGTTAATCGGGTCTTGATTCGCTTGACGCTGCTG” here?
**A.** 6.09 z-score

**Q.** How did the binding signal turn out when “CCGATTAACATCACATACCTACCTGATGTTAATCGGGTCTTGATTCGCTTGACGCTGCTG” was run?
**A.** 1.21 z-score

**Q.** For “CCGATTAACATCAAAAAACCCCGTGATGTTAATCGGGTCTTGATTCGCTTGACGCTGCTG”, which binding signal is on record?
**A.** 6.46 z-score

**Q.** Which binding signal does the source give for “CCGATTAACATCAAAAAAACACCTGATGTTAATCGGGTCTTGATTCGCTTGACGCTGCTG” here?
**A.** 5.3 z-score

**Q.** Which binding signal does the source give for “CCGATTAACATCAAGGGGGGTTATGATGTTAATCGGGTCTTGATTCGCTTGACGCTGCTG” here?
**A.** 5.24 z-score

**Q.** For “CCGATTAACATCATCTCCCCCCATGATGTTAATCGGGTCTTGATTCGCTTGACGCTGCTG”, which binding signal is on record?
**A.** 3.69 z-score

**Q.** “CCGATTAACATCAAAAGGAAATTTGATGTTAATCGGGTCTTGATTCGCTTGACGCTGCTG” was tested. Which binding signal did it give?
**A.** 1.08 z-score

**Q.** How did the binding signal turn out when “CCGATTAACATCAGGAGTCCCCCTGATGTTAATCGGGTCTTGATTCGCTTGACGCTGCTG” was run?
**A.** 5.14 z-score

**Q.** Which binding signal does the source give for “CCGATTAACATCACAGAGTCCCCTGATGTTAATCGGGTCTTGATTCGCTTGACGCTGCTG” here?
**A.** 6.04 z-score

**Q.** “CCGATTAACATCAGGGATTTTTATGATGTTAATCGGGTCTTGATTCGCTTGACGCTGCTG” was tested. Which binding signal did it give?
**A.** 5.24 z-score

**Q.** “CCGATTAACATCATACTTCCCCATGATGTTAATCGGGTCTTGATTCGCTTGACGCTGCTG” was tested. Which binding signal did it give?
**A.** 6.52 z-score

**Q.** For “CCGATTAACATCAGATCCCCCCCTGATGTTAATCGGGTCTTGATTCGCTTGACGCTGCTG”, which binding signal is on record?
**A.** 5.97 z-score

**Q.** For “CCGATTAACATCAAAATTCCCGATGATGTTAATCGGGTCTTGATTCGCTTGACGCTGCTG”, which binding signal is on record?
**A.** 4.77 z-score

**Q.** With “CCGATTAACATCAGACAACCCCCTGATGTTAATCGGGTCTTGATTCGCTTGACGCTGCTG” as the sequence, how does the binding signal read?
**A.** 4.56 z-score

**Q.** For “CCGATTAACATCAGGGAGTTTACTGATGTTAATCGGGTCTTGATTCGCTTGACGCTGCTG”, which binding signal is on record?
**A.** 3.63 z-score
